From PubChem BioAssay
ATXN2 expr inh – inhibitors of ATXN2 expression. Potency, µM (highest dose often 57 µM), without a hit: top-dose activity change, negative = inhibition, most hits filed as inhibitors. HEK-293 ATXN2-luciferase reporter, luminescence, 24 h. actives 0.72% (n = 360,000). AID 1745845; also: potency is read from the fitted curve at half-maximal effect; % is scaled to controls: 0 for no effect and ±100 for the full control effect; nearly all actives have a fitted effect of over 55% in size
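ATXN2-luciferase reporter cells (luciferase flanked by upstream and downstream ATXN2 gene portions) were treated 24 h at 37 °C with compounds at up to 57 uM. SteadyGlo luminescence gave expression; GF-AFC fluorescence gave viability.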
Six1-Eya2 inh – blocks human Six1 binding to Eya2; Q15475+O00167; AlphaScreen GST-Six1/His-Eya2 binding, biochemical; hits give low values; activity change, % (concentration not given with the values); actives 0.56% (n = 360,000); AID 651725; in the data active = activity change below about -65%; inconclusive = mostly about -30% to -63%; also: % is scaled to controls: 0 for no effect and ±100 for the full control effect
Target sequence (O00167 whole entry, looked up): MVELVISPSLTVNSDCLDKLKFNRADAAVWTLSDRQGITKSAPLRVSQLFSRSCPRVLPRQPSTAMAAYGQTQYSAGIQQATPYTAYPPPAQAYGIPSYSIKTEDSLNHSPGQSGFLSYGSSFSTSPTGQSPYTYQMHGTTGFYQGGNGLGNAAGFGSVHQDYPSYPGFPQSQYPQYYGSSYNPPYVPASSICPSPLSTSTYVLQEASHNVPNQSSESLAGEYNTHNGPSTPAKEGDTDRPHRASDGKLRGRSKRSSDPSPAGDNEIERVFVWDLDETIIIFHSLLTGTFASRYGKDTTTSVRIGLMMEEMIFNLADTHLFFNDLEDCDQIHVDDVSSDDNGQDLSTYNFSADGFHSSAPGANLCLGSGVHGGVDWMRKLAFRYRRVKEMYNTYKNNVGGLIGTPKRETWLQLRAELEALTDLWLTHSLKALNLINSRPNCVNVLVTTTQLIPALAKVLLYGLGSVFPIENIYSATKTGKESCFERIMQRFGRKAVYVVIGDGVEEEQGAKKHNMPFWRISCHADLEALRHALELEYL
Target sequence (Q15475 whole entry, looked up): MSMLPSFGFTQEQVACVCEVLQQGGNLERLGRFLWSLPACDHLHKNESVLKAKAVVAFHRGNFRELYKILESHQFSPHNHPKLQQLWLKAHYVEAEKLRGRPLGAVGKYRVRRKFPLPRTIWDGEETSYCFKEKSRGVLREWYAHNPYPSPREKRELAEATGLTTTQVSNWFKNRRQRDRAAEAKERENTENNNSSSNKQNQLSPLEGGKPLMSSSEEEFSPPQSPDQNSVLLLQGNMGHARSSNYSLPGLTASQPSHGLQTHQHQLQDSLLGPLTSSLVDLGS
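AlphaScreen luminescence read after one hour at 37 °C in darkness. Pin-transferred compounds met GST-Six1 and His-Eya2 protein (5X stock 250 nM/500 nM) plus glutathione donor and Ni-chelate acceptor beads (5X, 50 ug/mL).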
CtBP-E1A inh – blocks the CtBP interaction with E1A; actives 0.49% (n = 340,000); activity change, % (no concentration beside the values); AlphaScreen GST-E1A/His-CtBP binding, 1536-well; hits give low values; in the data active = activity change below about -65%; inconclusive = mostly about -30% to -63%; also: % is scaled to controls: 0 for no effect and ±100 for the full control effect
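GST-E1A and His-tagged CtBP (125 nM each as 5X stock) were preincubated with pin-transferred compound for 2 h at 37 °C in the dark, then glutathione donor and nickel acceptor beads were added for 1 h before AlphaScreen reading.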
HepG2 tox – HepG2 cytotoxicity, counter-screen for TGF-b inhibitors. HepG2 CAGA-GFP viability, ATP luminescence, 18 h. Potency, µM (top dose mostly 46.1 µM), inactives show top-dose activity change, negative = cytotoxicity, most hits filed as cytotoxic. actives 0.76% (n = 410,000). AID 588856; also: potency is read from the fitted curve at half-maximal effect
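CellTiter-Glo luminescence gave cytotoxicity after 18 hours at 37 degrees C. The cells were HepG2 CAGA-GFP in 1% FBS DMEM, stimulated with 500 pg/mL TGF-beta after compound addition. %Activity was normalised to no-cell wells (complete cell-killing) and DMSO (no toxicity), and curves were fitted and classified.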
S2 tox – reduces viability in counter-screen for ATXN expression inhibitors; S2 cells (HEK-293 line with an ATXN2-luciferase reporter) viability, CellTiter-Fluor protease fluorescence, 24 h; Potency, µM (doses to about 56.7 µM), most hits filed as cytotoxic; actives 0.49% (n = 400,000); AID 651635; also: potency is read from the fitted curve at half-maximal effect; nearly all actives have a fitted effect of over 40% in size
TGFb SMAD3 inh – blocks TGF-b signaling; HepG2 CAGA-GFP TGF-b/SMAD3 reporter, GFP fluorescence, 18 h; TGF-beta stimulated, 500 pg/mL final; Potency, µM (series often up to 46.1 µM), without a hit: top-dose activity, negative = inhibition, hits mostly inhibitors; actives 1.2% (n = 410,000); also: potency is read from the fitted curve at half-maximal effect; % is scaled to controls: 0 for no effect and ±100 for the full control effect; nearly all actives have a fitted effect of over 65% in size
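Smad-responsive CAGA-GFP expression was quantified in HEPG2 cells exposed to compounds and 500 pg/mL final TGF-beta for 18 h at 37 degrees C; unstimulated wells defined full inhibition.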
* marks the source's active call; other numbers are inactive results; i = inactive; ? = inconclusive; . = no result shown; [ ] = dose if it differs, or a comment. Only some compounds are listed: those with a hit (about 2.8% of all), similar ones and a draw of the others. Unless noted, calls follow the shape of the dose curve; as a rule, active = well fitted curve in the direction sought with a large enough effect; inconclusive = small, poorly fitted or top-dose-only effect, or another doubt; inactive = no such curve, though single readings can be large; an effect the other way counts as inactive or inconclusive.

SMILES	ATXN2 expr inh	Six1-Eya2 inh	CtBP-E1A inh	HepG2 tox	S2 tox	TGFb SMAD3 inh
C[C@H](c1ccccc1)N1C[C@@H](COCc2ccccc2)Oc2cc(N3CC[C@H](O)C3)ccc2S1(=O)=O	-16%	-16	-10	.	?	.
O=C(N/N=C/C(Br)=C\c1ccccc1)c1n[nH]c2c1CCC2	?	-21	-87*	-44%	?	?
O=C(Nc1nc2ccc(F)cc2s1)c1ccccn1	?	-77*	-92*	-35%	?	?
Nc1c(S(=O)(=O)c2cccs2)c2nc3ccccc3nc2n1/N=C/c1cccc(O)c1	?	-87*	-92*	-35%	.	?
CCOc1ccc(-c2cn3c(n2)sc2cc(C(=O)NCCCN4CCCCCC4)ccc23)cc1	?	.	.	11µM*	.	?
O=C(Nc1cccc(-c2csc(Nc3cccc(C(F)(F)F)c3)n2)c1)c1ccccc1	?	5	-2	-9%	25µM*	?
O=C(CCC(=O)OCC(=O)c1ccccc1)NC1CCCCC1	1%	7	-7	5.6µM*	i	?
CCCCN1CC(c2nc3ccccc3n2CCCCOc2cc(C)ccc2C)CC1=O (configuration not stated)	?	.	.	-92%	?	?
C=C1CCC2C(C)(C)[C@H](O)CC[C@@]2(C)[C@@H]1COc1cc(=O)oc2ccccc12 (some centres not stated)	?	-7	0	-87%	?	?
Cc1[nH]c2ccccc2c1/C=C/c1ccnc2ccccc12	.	.	.	-110%	.	13µM*
COC(=O)Cc1cc(=O)n(-c2nc3ccccc3[nH]2)[nH]1	-5%	-92*	-86*	-21%	i	1%
O=C(C[C@H]1C/C=C\C[C@@H](Cc2ccc(F)cc2)C(=O)O[C@H](c2ccccc2)CNC1=O)NCCO	12%	5	5	13µM*	i	-13%
CCOC(=O)N1CCN(c2ncnc3scc(-c4ccc(Cl)cc4)c23)CC1	.	-7	.	-26%	i	16µM*
CC1(C(=O)NCc2ccccc2)CSCC(=O)N1C1CCN(Cc2ccccc2)CC1 (configuration not stated)	.	0	-9	.	.	.
COCC(=O)Nc1cc(C(=O)NC2CCCc3ccccc32)c2c(c1)nc(-c1ccncc1)n2C (configuration not stated)	.	.	.	.	i	.
CCOC(=O)C1CCCN(C(=O)c2cnn(-c3nccc(-c4cc(C)sc4C)n3)c2C)C1 (configuration not stated)	.	.	.	.	i	.
COc1ccc(-c2nc(-c3ccc(NC(=O)c4ccc(Br)o4)cc3)no2)cc1OC	?	8	-2	-59%	18µM*	?
Cc1sc2ccccc2[n+]1CCCCBr	.	.	.	-21%	.	?
O=Cc1cc(N=Nc2cccc(C(=O)O)c2)ccc1O	3%	-17	5	-43%	i	-14%
Cc1cccc(NC(=S)NCC(C)CSc2ccc(Cl)cc2)c1 (configuration not stated)	.	-11	.	14µM*	i	13µM*
Cc1nc(Nc2ccc(C(=O)O)cc2)nc(Nc2ccc(C(=O)O)cc2)c1[N+](=O)[O-]	.	-75*	.	11%	?	1%
Oc1ccccc1/C=N/NC(=S)NC1CC2C=CC1C2 (configuration not stated)	-37%	-82*	-86*	-161%	i	?
O=C(Nc1cccc(C(=O)OCc2cc(=O)n3c4c(sc3n2)CCCC4)c1)c1cccc(Cl)c1	.	.	.	7%	.	11%
CN1CCCN(C(=O)[C@@H]2C[C@@H](Sc3nc4ccccc4[nH]3)CN2Cc2ccc(-c3ccccc3)cc2)CC1	.	.	.	.	i	.
CCCCN(C)C(=O)C1CCC(Cn2c(=O)[nH]c3ccsc3c2=O)CC1 (configuration not stated)	-6%	.	.	-12%	i	-16%
SMILES	ATXN2 expr inh	Six1-Eya2 inh	CtBP-E1A inh	HepG2 tox	S2 tox	TGFb SMAD3 inh
COc1ccccc1OCCNS(=O)(=O)c1ccc2oc3ccccc3c2c1	-15%	-9	0	-14%	i	?
Cc1ccnc2c1ccc1cccnc12	?	-81*	-92*	-4%	?	-23%
CCOCc1cc(CN2CCN(c3cccc(Cl)c3)CC2)c(O)c2ncccc12	.	.	.	-22%	.	2µM*
CN(C)c1ccc(/C=C/c2ccnc3ccccc23)cc1	.	.	.	-34%	.	0%
Cc1ccc(C)c(OCCCNCc2ccccc2)c1	.	2	.	-17%	i	5%
CCN1CCCC1CNC(=O)c1ccc2c(c1)NC(=O)/C(=C\c1ccc(OC)c(OC)c1)S2 (configuration not stated)	.	-16	.	13µM*	.	13µM*
O=c1c(Cl)c(N/N=C/c2ccc(Cl)cc2)cnn1-c1ccccc1	.	4	.	14µM*	?	?
CN(C)CCCN(C(=O)c1ccco1)c1nc2cc3c(cc2s1)OCO3	14µM*	-2	-13	-30%	i	-19%
COc1cccc(-c2sc3ccc(OC)cc3c2C#CC(C)(C)O)c1	-14%	1	3	-42%	i	16µM*
Cn1c(=O)c2c(nc(NCc3ccco3)n2C)n(C)c1=O	4%	-4	1	8%	i	0%
COc1ccc(C)cc1Nc1n[n+](-c2ccccc2)c(-c2cc(OC)c(OC)cc2Br)s1	?	-13	12	-22%	22µM*	?
CCOC(=O)c1cc(C)n(CC2CCC(C(=O)Nc3ccc(OCC)cc3)CC2)c1C (configuration not stated)	.	.	.	-17%	.	?
CCC1(C)Cc2[nH]c(=O)c(C#N)cc2CO1 (configuration not stated)	-1%	-7	-1	0%	i	-1%
CC(=O)c1cccc(Nc2nn(-c3ccc(OC(F)(F)F)cc3)nc2C(C)=O)c1	.	.	.	-23%	.	-6%
O=C(Cn1nc(-c2ccccc2)nc(Cc2ccccc2)c1=O)Nc1ccc(Cl)cc1	.	.	.	-1%	.	0%
COc1ccc(-c2cn[nH]c2-c2ccc(OCc3ccccc3F)cc2O)cc1OC	?	-15	?	-88%	?	16µM*
COC(=O)c1c(SCC(=O)Nc2ccccc2C(F)(F)F)[nH]c2ccc(Cl)cc2c1=O	5%	.	.	4%	i	?
CCOC(=O)c1ccccc1NC(=O)Cn1c(=O)n(CCC(=O)NCc2ccccc2OC)c(=O)c2ccccc21	1%	.	.	-34%	i	-11%
